In PubChem BioAssay:
Activity calls are given as the source filed them.

Experiments:
[1] = system: Plasmodium falciparum Sir2 (PF13_0152, Sir2A); test: pfSir2 binders on small-molecule microarrays, primary screen, biochemical, small-molecule microarray, 635 nm fluorescence (AID 1098); conditions: small-molecule microarray binding, fluorescence 635 nm; higher = more signal;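 further: score merges spot fluorescence intensity with its signal-to-noise ratio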
[2] = small-molecule microarray binders of probe aDKK1, primary screen, biochemical, biotinylated probe, 635/667 nm fluorescence (AID 1099); conditions: higher = more signal;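 further: score merges 667nm spot fluorescence with signal to noise across triplicate slides; reference of the scale not given here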
[3] = small-molecule microarray binders of probe aCHRDL2, primary screen, biochemical, biotinylated probe, 635/667 nm fluorescence (AID 1100); conditions: higher = more signal
[4] = splicing luciferase reporter signal modulators, primary screen, spliceosome inhibition project, cell-based, HEK293, splice +/- reporter (AID 1101); conditions: luminescence, 24 h, higher = more signal, called active from +8 up or from −8 down;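 further: HEK293 cells carrying a splicing-competent luciferase reporter gene; test concentration not given here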
[5] = target: Fibroblast growth factor 10 (Homo sapiens) (UniProt O15520); test: FGF10 binders on small-molecule microarrays, primary screen, biochemical, small-molecule microarray, 635 nm fluorescence (AID 1102); conditions: FGF10 binding, fluorescence 635 nm, higher = more signal
Fibroblast growth factor 10 (Homo sapiens), sequence (O15520 whole entry, looked up): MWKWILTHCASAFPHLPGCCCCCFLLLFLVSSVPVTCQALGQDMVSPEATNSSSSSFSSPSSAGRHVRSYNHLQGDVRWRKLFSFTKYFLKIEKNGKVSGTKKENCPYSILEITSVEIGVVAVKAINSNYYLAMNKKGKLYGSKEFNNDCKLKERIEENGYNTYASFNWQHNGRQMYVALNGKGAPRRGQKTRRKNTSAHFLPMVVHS

[6] = system: glycogen synthase kinase-3 (GSK3A per assay name; protocol says GSK3B); test: GSK3 binders on small-molecule microarrays, primary screen, biochemical, small-molecule microarray, 635 nm fluorescence, GSK3A (AID 1103); conditions: small-molecule microarray binding, fluorescence 635 nm; higher = more signal; further: the record names both GSK3A and GSK3B
[7] = target: Epidermal growth factor receptor (Homo sapiens) (UniProt P00533); test: EGFR binders on small-molecule microarrays, primary screen, biochemical, small-molecule microarray, 635 nm fluorescence (AID 1104); conditions: EGFR binding, higher = more signal;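 further: score merges 667 nm emission intensity with spot signal to noise over triplicate slides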
Epidermal growth factor receptor (Homo sapiens), sequence (P00533 whole entry, looked up): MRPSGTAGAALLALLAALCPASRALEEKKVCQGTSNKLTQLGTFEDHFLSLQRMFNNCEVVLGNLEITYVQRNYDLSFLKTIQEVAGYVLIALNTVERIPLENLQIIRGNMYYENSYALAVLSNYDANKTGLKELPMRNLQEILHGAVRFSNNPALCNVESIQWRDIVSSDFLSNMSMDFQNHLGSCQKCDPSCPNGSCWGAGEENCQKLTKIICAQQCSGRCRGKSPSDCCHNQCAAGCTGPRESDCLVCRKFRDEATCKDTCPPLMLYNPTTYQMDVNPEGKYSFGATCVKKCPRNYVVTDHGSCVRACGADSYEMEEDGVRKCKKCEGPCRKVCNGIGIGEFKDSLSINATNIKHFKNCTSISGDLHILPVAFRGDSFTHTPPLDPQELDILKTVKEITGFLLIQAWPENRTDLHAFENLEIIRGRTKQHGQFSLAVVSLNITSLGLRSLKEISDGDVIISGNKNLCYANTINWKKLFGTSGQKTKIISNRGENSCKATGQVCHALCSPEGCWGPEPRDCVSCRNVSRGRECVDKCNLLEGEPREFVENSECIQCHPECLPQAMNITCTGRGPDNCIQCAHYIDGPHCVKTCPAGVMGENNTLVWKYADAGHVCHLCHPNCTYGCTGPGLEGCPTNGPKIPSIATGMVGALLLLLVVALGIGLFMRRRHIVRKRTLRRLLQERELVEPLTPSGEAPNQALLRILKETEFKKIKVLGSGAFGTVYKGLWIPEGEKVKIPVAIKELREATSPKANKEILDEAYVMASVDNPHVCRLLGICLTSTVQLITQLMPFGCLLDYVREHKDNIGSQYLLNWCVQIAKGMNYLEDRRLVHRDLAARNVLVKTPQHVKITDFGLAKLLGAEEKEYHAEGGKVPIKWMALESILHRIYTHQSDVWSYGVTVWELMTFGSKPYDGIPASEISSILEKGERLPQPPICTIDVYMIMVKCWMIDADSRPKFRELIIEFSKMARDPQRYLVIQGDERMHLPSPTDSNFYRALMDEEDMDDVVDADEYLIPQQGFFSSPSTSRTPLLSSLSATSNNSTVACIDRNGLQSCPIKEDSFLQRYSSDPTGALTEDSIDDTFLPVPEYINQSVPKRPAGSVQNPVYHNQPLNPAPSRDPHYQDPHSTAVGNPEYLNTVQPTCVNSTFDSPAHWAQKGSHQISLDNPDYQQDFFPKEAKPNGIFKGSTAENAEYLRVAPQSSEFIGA

[8] = target: Follistatin-related protein 3 (Homo sapiens) (UniProt O95633); test: FSTL3 binders on small-molecule microarrays, primary screen, biochemical, small-molecule microarray, 635 nm fluorescence (AID 1105); conditions: FSTL3 binding, higher = more signal;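 further: score merges emission near 667 nm and signal to noise per printed spot across three slides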
Follistatin-related protein 3 (Homo sapiens), sequence (O95633 whole entry, looked up): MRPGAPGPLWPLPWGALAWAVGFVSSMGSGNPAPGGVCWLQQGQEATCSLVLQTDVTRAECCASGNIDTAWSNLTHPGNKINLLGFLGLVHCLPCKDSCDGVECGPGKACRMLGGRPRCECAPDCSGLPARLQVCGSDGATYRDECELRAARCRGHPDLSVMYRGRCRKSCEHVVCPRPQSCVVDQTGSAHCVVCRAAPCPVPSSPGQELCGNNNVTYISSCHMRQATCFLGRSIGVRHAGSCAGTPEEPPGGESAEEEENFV

[9] = target: Dickkopf-related protein 1 (Homo sapiens) (UniProt O94907); test: DKK1 binders on small-molecule microarrays, primary screen, biochemical, small-molecule microarray, 635 nm fluorescence scan (AID 1106); conditions: DKK1 binding, higher = more signal;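 further: score merges emission near 667 nm with signal to noise over three replicate slides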
Dickkopf-related protein 1 (Homo sapiens), sequence (O94907 whole entry, looked up): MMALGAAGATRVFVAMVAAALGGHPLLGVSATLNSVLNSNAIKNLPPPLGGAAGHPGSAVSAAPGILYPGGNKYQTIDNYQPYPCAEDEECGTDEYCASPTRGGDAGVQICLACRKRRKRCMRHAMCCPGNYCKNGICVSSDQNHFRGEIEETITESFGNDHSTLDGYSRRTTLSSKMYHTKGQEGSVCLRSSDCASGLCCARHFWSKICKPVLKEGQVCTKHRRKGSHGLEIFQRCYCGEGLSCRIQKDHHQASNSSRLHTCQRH

[10] = system: Inhibin beta A chain (activin A); test: INHBA (activin A) binders on microarrays, primary screen, biochemical, small-molecule microarray, 635 nm fluorescence scan (AID 1107); conditions: small-molecule microarray binding, higher = more signal;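 further: mouse activin A protein probed at 4.33 µg/mL on printed slides; score merges bound-protein fluorescence near 667 nm with spot signal-to-noise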

Row | Structure (SMILES) | composite z-score [1] | composite z-score [2] | composite z-score [3] | z-score [4] | composite z-score [5] | composite z-score [6] | composite z-score [7] | composite z-score [8] | composite z-score [9] | composite z-score [10]
1 | CN(C)C(=O)[C@]1(Cc2ccccc2N=[N+]=[N-])N=C(c2ccc(OCCCO)cc2)O[C@@H]1c1ccccc1CN=[N+]=[N-] | 0.43 | 0.189 | 0.279 | -0.891 (inactive) | 1.38 | 1.32 | 0.243 | 1.3 | 0.825 | 0.764
2 | O=C1O[C@H](c2ccccc2)[C@H](c2ccccc2)N2[C@H]1[C@@H](C(=O)NC[C@H](O)c1ccccc1)[C@]1(C(=O)Nc3ccccc31)[C@H]2c1ccccc1OCCO | 1.61 | -0.0915 | 0.499 | -2.06 (inactive) | 0.561 | 0.447 | 0.0728 | 0.263 | -0.0453 | 0.914
3 | COC(=O)[C@@]1(Cc2ccc(OC)cc2)[C@H]2c3cc(C(=O)N(C)C)n(Cc4cc(C)n(C)n4)c3C[C@H]2CN1C(=O)c1ccccc1 | 1.07 | 0.383 | 0.433 | -1.03 (inactive) | 1.43 | 0.902 | -0.232 | -0.0771 | -0.382 | 0.79
4 | CC(C)NC(=O)[C@@]1(Cc2ccccc2I)c2ccccc2C(=O)N(Cc2ccccc2C(F)(F)F)[C@H]1c1ccc(CO)cc1 | 1.75 | 0.474 | 0.594 | 0.4 (inactive) | 0.157 | 0.182 | -0.251 | 0.0273 | -0.467 | 0.299
5 | CO[C@H]1O[C@H](CO)[C@@H](OC(=O)c2ccc(Br)cc2)[C@@H]2OC(=O)[C@H](Cc3cccc(Br)c3)C/C=C/C[C@@H](Cc3cccc(Br)c3)C(=O)O[C@@H]12 | 0.418 | 0.649 | 0.78 | 0.0118 (inactive) | 1.04 | 0.559 | 0.194 | 0.914 | 0.189 | 0.602
6 | COC(=O)C(CC#Cc1ccc2c(c1)[C@]1(C(=O)N2)[C@H](C(=O)N2CCc3cc(OC)c(OC)cc3C2)[C@H]2C(=O)O[C@H](c3ccccc3)[C@H](c3ccccc3)N2[C@@H]1c1ccc(OCCO)cc1)C(=O)OC | 1.08 | 0.0138 | 0.415 | -0.291 (inactive) | 1.39 | 1.3 | 0.732 | 0.94 | 0.544 | 0.614
7 | COCCCNC(=O)[C@]1(Cc2ccccc2)N=C(c2ccc(OCCCO)cc2)O[C@@H]1c1ccccc1N=[N+]=[N-] | 0.816 | 0.346 | 0.879 | -1.51 (inactive) | 1.26 | 1.33 | -0.184 | 0.481 | -0.267 | 0.618
8 | O=C1c2ccccc2[C@](Cc2ccccc2I)(C(=O)NCC(F)(F)F)[C@H](c2ccc(CO)cc2)N1Cc1ccccc1 | 1.14 | 0.0143 | 0.296 | -0.507 (inactive) | 0.269 | 0.848 | -0.0654 | 0.871 | -0.316 | 0.545
9 | COc1ccc(CCNC(=O)[C@@H]2c3ccccc3C(=O)N(Cc3ccccc3C(F)(F)F)[C@H]2c2ccc(CO)cc2)cc1 | 1.46 | -0.0126 | 0.946 | 0.609 (inactive) | 0.176 | 0.013 | -1.01 | -0.348 | -0.814 | 0.288
10 | CCCCCCC#C[Si](O[C@H](c1ccccc1)c1cn(Cc2cccc(Cl)c2)nn1)(C(C)C)C(C)C | 1.11 | -0.166 | -0.287 | -0.577 (inactive) | 0.155 | 0.57 | 0.269 | 0.309 | 0.0628 | 0.308
11 | Cc1cc(C)c(C(O)C2C=CC3C(=O)N(c4ccccc4)C(=O)C3N2Nc2ccc([N+](=O)[O-])cc2)c(C)c1 (stereo not given) | 1.55 | 0.74 | 0.911 | 0.311 (inactive) | 0.693 | 1.3 | 0.326 | 1.45 | 0.275 | 0.471
12 | C[N+](C)(C)CCCC[C@@H]1NC(=O)[C@@H]2C[C@H](C(=O)NCCCCCNC(=O)CS)[C@H](c3cccc(OCCO)c3)N2C1=O | 1.71 | -0.14 | -0.149 | 0.241 (inactive) | 0.545 | 0.23 | 0.0868 | -0.19 | 0.585 | -0.003
13 | Cc1ccc(-c2cccc(=O)o2)cc1 | -0.466 | 0.0694 | -0.0115 | 0.613 (inactive) | -0.1 | -0.39 | 0.115 | 0.483 | 0.184 | 1.35
14 | C=C(/C(=C/C[C@@H](OC(=O)c1ccncc1)c1cccc(OCCO)c1)c1cc(C(=O)OC)ccc1OC)C(C)C | 1.57 | -0.17 | -0.115 | -0.71 (inactive) | 0.709 | 0.366 | -0.0516 | 0.59 | 0.0661 | 0.635
15 | Cc1ccccc1C(O)C1C=CC2C(=O)N(Cc3ccccc3)C(=O)C2N1n1cnnc1 (stereo not given) | 0.996 | 0.363 | 0.118 | -0.512 (inactive) | 0.517 | 0.644 | -0.126 | 0.834 | 0.189 | 0.837
16 | COCCCNC(=O)[C@@]1(Cc2ccccc2CN=[N+]=[N-])N=C(c2ccc(OCCCO)cc2)O[C@H]1c1ccccc1N=[N+]=[N-] | 1.61 | 1.05 | 1.28 | -1.26 (inactive) | 1.35 | 1.22 | 0.15 | 0.706 | 0.0902 | 0.542
17 | O=c1c2ccc(Br)cc2nc(-c2ccccc2)n1Cc1cccc(O)c1 | 0.524 | 0.864 | 0.715 | -0.376 (inactive) | 0.528 | 0.476 | 0.145 | 0.547 | 0.0301 | 0.41
18 | COCCOC(=O)N1C(=O)[C@@]2(c3cc(C#CCCO)ccc31)[C@H](c1ccc(OCCO)cc1)N1[C@H](c3ccccc3)[C@H](c3ccccc3)OC(=O)[C@H]1[C@@H]2C(=O)N1CCc2cc(OC)c(OC)cc2C1 | 1.29 | -0.0877 | 0.232 | 0.309 (inactive) | 1.16 | 1.31 | 0.58 | 0.882 | 0.582 | 0.413
19 | O=C1NC(=O)C2C1C=CC(C(O)c1ccc3c(c1)OCO3)N2Nc1ccc(Cl)cc1Cl (stereo not given) | 0.981 | 0.849 | 1.06 | 0.889 (inactive) | 0.553 | -0.334 | 0.205 | 0.304 | -0.278 | 1.19
20 | COC(=O)C(CC#Cc1ccc2c(c1)[C@]1(C(=O)N2)[C@H](C(=O)N2CCc3cc(OC)c(OC)cc3C2)[C@H]2C(=O)O[C@H](c3ccccc3)[C@H](c3ccccc3)N2[C@@H]1c1ccc(O)cc1)C(=O)OC | 1.06 | 0.432 | 0.417 | 0.362 (inactive) | 1.4 | 1.35 | 0.919 | 1.43 | 1.71 | -0.227
21 | C=C(COC)/C(=C/C[C@@H](OC(=O)c1ccncc1)c1cccc(OCCO)c1)c1cc(C(=O)OC)ccc1OC | 0.756 | -0.183 | -0.471 | -0.651 (inactive) | 1.62 | 1.2 | 0.29 | 0.902 | 0.167 | 0.997
22 | COC(=O)c1c(CC[C@@H](CO)NC(=O)N[C@@H](C)Cn2cc(C3(O)CCCC3)nn2)oc(C(C)=O)c1C(=O)OC | 0.513 | -0.196 | -0.206 | -1.45 (inactive) | 0.308 | -0.161 | 0.0477 | 0.104 | -0.217 | -0.338
23 | COc1cc2c(cc1OC)CN(C(=O)[C@@H]1[C@H]3C(=O)O[C@H](c4ccccc4)[C@H](c4ccccc4)N3[C@H](c3ccc(OCCO)cc3)[C@@]13C(=O)Nc1ccc(C#CCCO)cc13)CC2 | 1.18 | -0.0226 | 0.772 | -0.921 (inactive) | 1.28 | 1.27 | 0.714 | 1.23 | 0.646 | 0.638
24 | COC(=O)[C@@]1(Cc2ccccc2)[C@H]2c3cc(C(=O)N(C)C)n(Cc4ccccn4)c3C[C@H]2CN1C(=O)c1ccccc1 | 1.57 | 1.44 | 1.37 | -1.58 (inactive) | 0.548 | 0.225 | -0.805 | 0.155 | -1.09 | 0.46
25 | CC(C)(C)N1CC=CC23O[C@@H]4C=CCCOC(=O)C4[C@H]2C(=O)N(CCCO)[C@@H]3C1=O (stereo not given in full) | -0.992 | 1.43 | -0.0642 | -1.1 (inactive) | -0.681 | -0.764 | -0.608 | -0.788 | -0.0177 | 1.38
26 | CC(C)CNC(=O)[C@@]1(c2ccc([N+](=O)[O-])cc2)CC(=O)N(C(C)C)[C@@H]1c1ccc(CO)cc1 | 0.832 | -0.258 | 1.08 | -0.372 (inactive) | -1 | -1.02 | -0.362 | -0.129 | -1.59 | 0.07
27 | COc1ccc([Si](C)(C)[C@@H]2[C@@H](CCO)O[C@]3(C(=O)N(Cc4ccccc4)c4ccc(N5CCCCC5=O)cc43)[C@H]2C)cc1 | 0.883 | -0.107 | -0.0137 | -4.14 (inactive) | 0.959 | 1.1 | 0.197 | 0.962 | 0.218 | 0.796
28 | N#Cc1ccc(NN2C(C(O)c3ccco3)C=CC3C(=O)N(c4ccccc4)C(=O)C32)cc1 (stereo not given) | 0.939 | 0.565 | 0.843 | 1.07 (inactive) | 0.505 | -0.202 | 0.0343 | 0.0837 | 0.18 | 0.921
